Values without a mark were called inactive.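 How the source made its calls: active means viability increase at or above a cutoff of the median across tested compounds plus 3 SD (cut at about 8.5% in these data, passing the limit was not always enough); inconclusive means some gains above the cutoff, reason not given; inactive means the rest.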

A short description of this experiment: doxorubicin toxicity protection in MRP-1 cells – H69AR cells, CellTiter-Glo, duplicate, MRP-1 activator project, pilot screen (AID 807).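 Further: compound pretreatment 18-22 h then 72 h combined with doxorubicin; 0% = doxorubicin alone and 100% = vehicle without doxorubicin.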 The following applies: H69AR viability with doxorubicin, CellTiter-Glo luminescence; at 10 µM; active compounds read high.
As to `COc1ccc(N2C(=O)CC(c3ccc(OC(C)C)cc3)C2=O)cc1` (stereo not drawn), the viability increase is 1.46%. As for `COC(=O)CN1C(=O)C(O)(CC(=O)c2cccc(Br)c2)c2ccccc21` (stereo not drawn), the figure is -4.39%; as for `O=C1C(=O)N(CCCn2ccnc2)C(c2cccnc2)/C1=C(/O)c1ccc(Cl)cc1` (stereo not drawn), -0.32%; as for `CCc1ccccc1S(=O)(=O)Cc1ccc(C(=O)N2CCN(c3ccccn3)CC2)o1`, -3.28%. As to `O=C(NC1CCCc2ccccc21)c1cccnc1` (stereo not drawn), the viability increase is -1.04%.

With `Brc1ccc(-c2noc(CCc3ccccc3)n2)o1`, the viability increase is 1.58%.

As to `COc1cc2c(cc1OC)CN(Cc1cccs1)CC2`, the viability increase was -1.14%. Under `Cc1ccc(C)c(NC(=O)CS(=O)(=O)c2cn(C)c3ccccc23)c1` stands -0.69%; under `CCOc1ccc(S(=O)(=O)Nc2ccccc2C(=O)NCC2CCCO2)cc1` (stereo not drawn), -0.84%; under `CN1CCN(CCCNC(=O)c2ccc(CS(=O)(=O)c3ccc(Br)cc3)o2)CC1`, -1.18%. Under `O=C(COC(=O)C1CC(=O)N(C2CCCCC2)C1)c1ccc(F)cc1` (stereo not drawn) stands -2.49%; under `C=CCN1C(=O)c2oc3ccccc3c(=O)c2C1c1ccc(O)c(OC)c1` (stereo not drawn), -2.61%; under `Cc1ccc(Oc2ccccc2)c(NC=O)c1`, -3.07%. As for `Cc1c(C)n(C(=O)CSc2nncn2C)c2ccccc12`, the figure is -2.73%; as for `Cc1ccc(C)c(Cn2c(CN(C)Cc3ccccc3)nc3c2c(=O)n(C)c(=O)n3C)c1`, -6.57%.

On to `Cc1noc(NS(=O)(=O)c2ccc(NC(=O)CSc3ncccn3)cc2)c1C`, for which the viability increase is -0.58%. Under `C=CCOC(=O)C1=C(C)N(C)C(=O)NC1c1cc2c(cc1Br)OCO2` (stereo not drawn) stands -1.27%; under `CCOc1ccccc1Oc1c(C)oc2cc(OC(=O)N3CCOCC3)ccc2c1=O`, -0.28%; under `COC(=O)CSc1nc(C)cc(Oc2ccccc2)n1`, -1.76%. As to `Cc1noc(C)c1S(=O)(=O)N(CC(=O)N1CCc2ccccc21)c1ccc(C(C)C)cc1`, the viability increase is -5.04%. For `CSc1ccc(Cl)c(C(=O)NCc2ccco2)c1`, the viability increase was -3.7%.

As to `CSc1nnc(Cn2c(=O)sc3ccccc32)n1-c1ccccc1C`, the viability increase is -2.05%. As to `CCCC(=O)C1=C(O)C(C(=O)OC)C(C)(C)CC1=Nc1ccccc1` (stereo not drawn), the viability increase is -0.91%.

The values are drawn from PubChem BioAssay.
